D1 PAM: human D1 dopamine receptor positive modulation; HEK293 TREx D1 cells, calcium flux, dopamine EC20 potentiation; potentiation, % at 10 µM; actives 0.036% (n = 360,000); AID 504651; in the data active means potentiation above about 30%
Target sequence (P21728 whole entry, looked up): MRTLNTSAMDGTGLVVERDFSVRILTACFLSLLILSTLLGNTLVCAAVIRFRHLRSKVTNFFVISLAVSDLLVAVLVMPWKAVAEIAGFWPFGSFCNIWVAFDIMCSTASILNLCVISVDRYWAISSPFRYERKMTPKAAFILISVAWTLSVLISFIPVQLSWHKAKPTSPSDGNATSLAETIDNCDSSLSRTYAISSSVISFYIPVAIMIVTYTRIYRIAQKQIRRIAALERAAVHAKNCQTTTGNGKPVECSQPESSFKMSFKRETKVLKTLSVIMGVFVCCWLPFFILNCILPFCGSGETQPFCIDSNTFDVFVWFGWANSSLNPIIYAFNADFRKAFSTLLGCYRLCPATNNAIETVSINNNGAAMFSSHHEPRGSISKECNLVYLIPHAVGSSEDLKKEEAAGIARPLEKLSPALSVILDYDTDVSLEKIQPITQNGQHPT
D1 agonist: activates the human D1 dopamine receptor | HEK293 T-REx D1 cells, calcium flux, agonist mode | activation, % at 2 µM | actives 1% (n = 360,000); in the data active means activation above about 30%
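Tetracycline-induced HEK293 TREx D1 cells, force-coupled to calcium signalling, were dye-loaded with a no-wash calcium kit. Compound was pin-added after a 10 s baseline. Fluorescence was read kinetically at 1 cycle/s for 180 s, with calcium rises flagged as agonism.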
DRD3 antagonist: blocks the human D3 dopamine receptor. P35462. D3R cells, DiscoveRx beta-arrestin luminescence, antagonist mode; active compounds read low. max response, negative = inhibition, %. actives 2.5% (n = 360,000). AID 652054; in the data active means max response below about -50%; inconclusive means no clear call, values can overlap the other calls
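Cells plated overnight at 1500 cells/well, then exposed to library compounds with dopamine controls for 90 minutes at 37 degrees C. DiscoveRx reagent added for 30–60 minutes at room temperature; luminescence read, quantitative HTS format.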
D3 ag: D3 dopamine receptor (human) agonism; P35462; D3R DiscoveRx beta-arrestin cells, luminescence, 90 min; max activation, %; actives 0.58% (n = 410,000); AID 652048; in the data active means max activation above about 30%
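Agonist-mode cell screen: cells plated at 1500/well and incubated overnight at 37 °C, then exposed to library compounds for 90 min at 37 °C. Detection reagent was added for 30–60 min at room temperature, and luminescence was read.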
D1 antag: antagonists of human D1 dopamine receptor; HEK293 TREx D1 cells, calcium flux, dopamine EC80; active compounds read low; P21728; AID 504652; actives 3.2% (n = 360,000); activity change, negative = inhibition, % at 10 µM; in the data active means activity change below about -30%
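HEK293 T-REx cells expressing inducible, force-coupled D1 receptor; no-wash Ca dye, 30–90 min RT. Cmpd → 180 s read at 1 Hz → EC80 DA → 180 s read.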
Hits are given with their value. Shown are actives, neighbours in structure and some others; about 6% of the full set was active somewhere.

Screening CCCCCCOC(=O)C[N+](C)(C)CCOC1CC2CCC1(C)C2(C)C (stereo not drawn) returned D1 PAM inactive, D1 agonist 92, DRD3 antagonist inactive, D3 ag inactive and D1 antag inactive.
`O=C(NCc1ccc(F)cc1)C1CCN(C(=O)NCc2ccccc2)CC1` gave D1 PAM inactive, D1 agonist inactive, DRD3 antagonist inactive, D3 ag inactive and D1 antag inactive.
Screening O=C1CCC(C(=O)OCC(=O)Nc2cc(Cl)ccc2F)=NN1 returned DRD3 antagonist inactive and D3 ag inactive.
O=C(Nc1nnc([C@@H]2C[C@H](O)[C@@H](CO)O2)s1)Nc1ccccc1F was read as DRD3 antagonist inactive and D3 ag inactive.
Screening Cc1ccc(C#N)c(SCCN2CCCCC2)n1 returned D1 PAM inactive, D1 agonist inactive, DRD3 antagonist inactive, D3 ag inactive and D1 antag inactive.
`O=C1CSC(=S)N1c1cccc(F)c1` gave D1 PAM inactive, D1 agonist inactive, DRD3 antagonist inactive, D3 ag inactive and D1 antag inactive.
COc1ccc(C(=O)c2sc3nc(-c4ccc(C)cc4)cc(C(F)(F)F)c3c2N)cc1 was read as D1 PAM inactive, D1 agonist 90, D3 ag inactive and D1 antag inactive.
For COCCCNC(=O)CSc1nc2cc3c(cc2c(=O)n1CCCCCC(=O)NCc1ccc(OC)cc1)OCO3 the results were D1 PAM inactive, D1 agonist inactive, D3 ag inactive and D1 antag inactive.
`O=C(CCCN1C(=O)c2cccnc2Oc2ccc(Cl)cc21)NCc1ccccc1F` gave D1 PAM inactive, D1 agonist inactive, D3 ag inactive and D1 antag inactive.
Nc1nc(SCc2ccccc2Cl)nc2nc3c(cc12)CCCC3 was read as D1 PAM inactive, D1 agonist inactive, DRD3 antagonist inactive, D3 ag inactive and D1 antag inactive.
O=C(c1ccoc1)N1CCCC(N2CCN(c3cccc(Cl)c3)CC2)C1 (stereo not drawn) was read as D1 PAM inactive, D1 agonist inactive, DRD3 antagonist inactive, D3 ag inactive and D1 antag -46.
`O=C(Nc1nnc(C2=COCCO2)o1)c1ccc(Br)cc1` gave D1 PAM inactive, D1 agonist inactive and D1 antag -34.
For COc1ccc(NS(=O)(=O)c2ccc(-n3cccn3)cc2)cc1OC the results were D1 PAM inactive, D1 agonist inactive, D3 ag inactive and D1 antag -33.
Cc1ccc(NC(=O)COc2cccc(C)c2C)cc1S(=O)(=O)N1CCCCCC1 was read as D1 PAM inactive, D1 agonist inactive, DRD3 antagonist inactive, D3 ag inactive and D1 antag inactive.
Clc1ccc(CNc2ccc(CNc3ncn[nH]3)cc2)c(Cl)c1 was read as D1 PAM inactive, D1 agonist inactive, DRD3 antagonist inactive, D3 ag inactive and D1 antag -46.
COc1ccc(CCC(=O)N2CCCc3ccccc32)cc1 was read as D1 PAM inactive, D1 agonist inactive, DRD3 antagonist inactive, D3 ag inactive and D1 antag -37.
Screening COc1ccc(CCNC(=O)CCCCn2c(=O)c3ccccc3n(Cc3ccc(Cl)cc3)c2=O)cc1OC returned D1 PAM inactive, D1 agonist inactive, D3 ag inactive and D1 antag -53.
`Cn1cc(CCCC(=O)NCc2ccccc2Cl)c2ccccc21` gave D1 PAM inactive, D1 agonist inactive, D3 ag inactive and D1 antag inactive.
`COc1cccc(N2CCc3c(C)nc4ccc(Cl)cc4c32)c1` gave D1 PAM inactive, D1 agonist inactive, DRD3 antagonist inactive, D3 ag inactive and D1 antag inactive.
COc1ccc(C(=O)N/C(=C\c2cccc3ccccc23)C(=O)NCCc2c[nH]c3ccccc23)cc1OC was read as D1 PAM inactive, D1 agonist inactive, DRD3 antagonist inactive, D3 ag inactive and D1 antag inactive.
For Cc1ccc2c(c1)C(=O)CC1(CCC(C(C)(C)C)CC1)O2 (stereo not drawn) the results were D1 PAM inactive, D1 agonist inactive, DRD3 antagonist inactive, D3 ag inactive and D1 antag -31.
`CC(=O)Nc1cccc(OCC(O)Cn2cnc3ccccc32)c1` (stereo not drawn) gave D1 PAM inactive, D1 agonist inactive, DRD3 antagonist inactive, D3 ag inactive and D1 antag inactive.
O=C(CN1CCN(C(=O)C2COc3ccccc3O2)CC1)Nc1ccccc1 (stereo not drawn) was read as D1 PAM inactive, D1 agonist inactive, DRD3 antagonist inactive, D3 ag inactive and D1 antag -33.
OC(CNC1CCCCC1)COCCOc1ccc(Br)cc1 (stereo not drawn) was read as D1 PAM inactive, D1 agonist 48, DRD3 antagonist inactive, D3 ag inactive and D1 antag -30.
Screening Cc1csc(CNc2ncnc3ccc(-c4ccco4)cc23)c1 returned D1 PAM inactive, D1 agonist inactive and D1 antag -39.
For COc1cccc(/C=C/c2nc(C#N)c(N3CCN(C)CC3)o2)c1 the results were D1 PAM inactive, D1 agonist inactive, D3 ag inactive and D1 antag inactive.
CCOC(=O)c1nn(-c2ccccc2)c(=O)cc1OCC(=O)Nc1cc(C)ccc1OC was read as D1 PAM inactive, D1 agonist inactive, DRD3 antagonist inactive, D3 ag inactive and D1 antag inactive.
`CN(C)CCN(C)Cc1ccccc1Sc1cccc2ccccc12` gave D1 PAM inactive, D1 agonist 51, DRD3 antagonist inconclusive, D3 ag inactive and D1 antag -36.
For Nc1nc(CN2CCN(Cc3ccccc3)CC2)nc(Nc2ccc3c(c2)OCCO3)n1 the results were D1 PAM inactive, D1 agonist inactive, DRD3 antagonist -59.4, D3 ag inactive and D1 antag inactive.
`Cc1ccc2cc(CN(CC3CCCO3)C(=S)NCc3ccco3)c(=O)[nH]c2c1C` (stereo not drawn) gave D1 PAM inactive, D1 agonist inactive, DRD3 antagonist inactive, D3 ag inactive and D1 antag inactive.
`COc1cccc(-c2ccc(NC(=O)C3CCCN(Cc4cnn(C)c4C)C3)cc2)c1` (stereo not drawn) gave D1 PAM inactive, D1 agonist inactive, DRD3 antagonist inactive, D3 ag inactive and D1 antag inactive.
For CCOC(=O)C1CCN(c2nc3c(S(=O)(=O)c4ccccc4)nnn3c3ccsc23)CC1 the results were D1 PAM inactive, D1 agonist inactive, D3 ag inactive and D1 antag inactive.
Cc1ccc(C(NC(=O)NCCCN2CCOCC2)=C(Cl)Cl)cc1F was read as D1 PAM inactive, D1 agonist inactive, DRD3 antagonist -75, D3 ag inactive and D1 antag inactive.
For CC(=O)N1N=C(c2cccc([N+](=O)[O-])c2)OC1(C)CC(=O)Nc1ccccc1 (stereo not drawn) the results were D1 PAM inactive, D1 agonist inactive, DRD3 antagonist inactive, D3 ag inactive and D1 antag -77.4.
`Cc1ccccc1C(=O)N1CCC(C(=O)Nc2ccc(S(=O)(=O)N3C(C)CCCC3C)cc2)CC1` (stereo not drawn) gave DRD3 antagonist inactive and D3 ag inactive.
Screening Nn1c(SCC(=O)Nc2ccc3c(c2)OCCO3)nnc1-c1ccncc1 returned D1 PAM inactive, D1 agonist inactive, DRD3 antagonist inactive, D3 ag inactive and D1 antag inactive.
`Cc1cc(/C=C2\SC(=S)NC2=O)c(C)n1-c1cccc(O)c1` gave D1 PAM inactive, D1 agonist 33.9, DRD3 antagonist inconclusive, D3 ag inactive and D1 antag inactive.
`CCCCCCCCNCCS(=O)(=O)NCc1ccccc1OC` gave DRD3 antagonist -60 and D3 ag inactive.
For O=C(CCSCc1ccc(Cl)cc1)N1CCN(c2ccccc2F)CC1 the results were D1 PAM inactive, D1 agonist inactive, D3 ag inactive and D1 antag inactive.

Assay outcomes deposited in PubChem BioAssay by National Center for Advancing Translational Sciences (NCATS).
